Experimental data reported in PubChem BioAssay (NCATS).
A number with no mark means an inactive call. Inconclusive results are not listed. A call without a number means that no potency is given here. Active and inactive are the calls of the source. Calls follow the shape of the dose curve; as a rule, active = well fitted curve in the direction sought with a large enough effect; inconclusive = small, poorly fitted or top-dose-only effect, or another doubt; inactive = no such curve, though single readings can be large; an effect the other way counts as inactive or inconclusive.

Legend:
[1] = HEK293 18hr Apoptosis Induction qHTS against the NCATS CANVASS Library (AID 1347357)
Outline: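 Luminescent caspase-3/7 signal is measured in HEK293 cells exposed for 18 hours to an 11-point concentration series; doxorubicin serves as the plate control.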

[2] = HPAF-II 12hr Apoptosis Induction qHTS against the NCATS CANVASS Library (AID 1347358)
Outline: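 HPAF-II cells (500/well, DMEM + 10% FBS) were exposed to compounds for 12 hours at 37 degrees C. Caspase-3/7 activity was then read by Caspase-Glo 3/7 luminescence after 15 min at room temperature.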

[3] = HEK293 24hr Apoptosis Induction qHTS against the NCATS CANVASS Library (AID 1347359)
Outline: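 HEK293 cells (500/well, DMEM + 10% FBS) were exposed to compounds in an 11-point series for 24 hours at 37 degrees C, then caspase-3/7 activity was read by Caspase-Glo DEVD luciferase luminescence after 15 min.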

[4] = HPAF-II 18hr Apoptosis Induction qHTS against the NCATS CANVASS Library (AID 1347360)
Outline: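 Apoptosis was scored as caspase-3/7 activity in HPAF-II pancreatic cancer cells treated 18 hours with an 11-point concentration series.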

[5] = HEK293 12hr Apoptosis Induction qHTS against the NCATS CANVASS Library (AID 1347361)
Outline: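 Apoptosis in HEK293 was scored as caspase-3/7 luminescence following 12 h treatment with a compound concentration series in qHTS format.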

[6] = test system: NAD(P)H diaphorase (Clostridium kluyveri); assay: Diaphorse counterscreen qHTS: Assay Interference Panel against the NCATS CANVASS Library (AID 1347362)
Outline: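 Clostridium kluyveri diaphorase in PBS with 0.01% Tween-20 was preincubated 15 min at room temperature in the dark with compounds (11-point series). Resorufin fluorescence (ex 525/20, em 598/25) was read 5 min after adding resazurin/NADH.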

[7] = molecular target: Luciferin 4-monooxygenase (Photinus pyralis) (UniProt P08659); assay: Firefly luciferase counterscreen qHTS: Assay Interference Panel against the NCATS CANVASS Library (AID 1347363); also: series mostly up to about 57 µM
Chain of Luciferin 4-monooxygenase (Photinus pyralis) (P08659 whole entry, looked up): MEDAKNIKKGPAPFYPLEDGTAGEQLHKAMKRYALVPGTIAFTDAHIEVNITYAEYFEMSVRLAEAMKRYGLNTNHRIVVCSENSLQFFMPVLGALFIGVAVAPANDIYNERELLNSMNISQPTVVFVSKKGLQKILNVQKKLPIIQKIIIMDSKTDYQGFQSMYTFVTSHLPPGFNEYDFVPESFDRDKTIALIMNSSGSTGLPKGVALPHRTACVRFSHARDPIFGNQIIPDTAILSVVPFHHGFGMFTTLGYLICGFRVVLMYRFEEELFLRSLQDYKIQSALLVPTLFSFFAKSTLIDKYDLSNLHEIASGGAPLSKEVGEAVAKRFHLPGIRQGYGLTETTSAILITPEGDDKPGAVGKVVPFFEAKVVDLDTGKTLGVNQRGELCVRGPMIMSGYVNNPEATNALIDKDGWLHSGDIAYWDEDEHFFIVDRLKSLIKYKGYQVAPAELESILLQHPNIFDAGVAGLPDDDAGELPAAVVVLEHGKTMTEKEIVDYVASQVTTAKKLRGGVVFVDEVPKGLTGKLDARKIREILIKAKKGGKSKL
Outline: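 Purified P. pyralis luciferase was added to compounds (11-point series) preincubated 15 min at room temperature with substrate containing 0.013 mM D-luciferin and 0.013 mM ATP; luminescence was read after 5 min.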

[8] = KB-3-1 Cancer Cell Toxicity qHTS against the NCATS CANVASS Library (AID 1347366); also: nearly all actives have a fitted effect of over 75% in size; also: potency is read from the fitted curve at half-maximal effect
Outline: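 Seed KB-3-1 cells at 500/well in DMEM with 10% FBS, add compounds, incubate 72 hr at 37C and 5% CO2, then add CellTiter-Glo and read luminescence after 10 minutes.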

[9] = qHTS for ATAD5 Agonist screened against the NCATS CANVASS Library (AID 1347367);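 also: luciferase reporter driven by ATAD5 which rises upon DNA damage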
Outline: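 Step one plated reporter cells and let them acclimate 5hr. Step two pinned compounds with MMS as positive and 0.46% DMSO as negative control. After 16hr incubation, fluorescence viability then luminescence were read.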

[10] = J3T Cancer Cell Toxicity qHTS against the NCATS CANVASS Library (AID 1347371); also: potency is read from the fitted curve at half-maximal effect
Outline: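 J3T dog glioma cells (500 cells/well) were exposed to compounds in an 11-point series for 72 hr at 37C, 5% CO2. Cytotoxicity was read as ATP content by CellTiterGlo luminescence.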

[11] = molecular target: Nuclear receptor subfamily 1 group I member 3 (Homo sapiens) (UniProt Q14994); assay: qHTS for Constitutive Androstane Receptor (CAR) Antagonist screened against the NCATS CANVASS Library (AID 1347372); also: potency is read from the fitted curve at half-maximal effect
Chain of Nuclear receptor subfamily 1 group I member 3 (Homo sapiens) (Q14994 whole entry, looked up): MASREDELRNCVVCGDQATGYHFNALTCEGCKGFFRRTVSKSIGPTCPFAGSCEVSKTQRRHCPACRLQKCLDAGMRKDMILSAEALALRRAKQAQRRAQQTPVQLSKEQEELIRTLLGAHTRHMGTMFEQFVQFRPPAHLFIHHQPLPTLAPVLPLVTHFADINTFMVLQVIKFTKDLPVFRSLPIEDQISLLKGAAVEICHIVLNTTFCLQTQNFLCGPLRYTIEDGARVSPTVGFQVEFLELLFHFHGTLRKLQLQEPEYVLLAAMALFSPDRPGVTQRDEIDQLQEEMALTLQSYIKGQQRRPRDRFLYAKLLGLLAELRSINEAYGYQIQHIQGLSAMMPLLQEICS
Outline: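 HepG2 cells stably carrying hCAR and a CYP2B6-2.2kb luciferase reporter were exposed to compounds plus 50 nM CITCO for 24hr at 37C. CAR activity was read by ONE-Glo luminescence, with viability measured first by CellTiter-Fluor.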

[12] = molecular target: Nuclear receptor subfamily 1 group I member 3 (Homo sapiens) (UniProt Q14994); assay: qHTS for Constitutive Androstane Receptor (CAR) Agonist screened against the NCATS CANVASS Library (AID 1347373);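 also: every well also contained 1.5 µM PK11195 alongside the test compound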
Outline: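 HepG2 cells stably expressing hCAR and a CYP2B6-2.2kb luciferase reporter were treated for 24hr at 37C with compounds (11-point qHTS) in the presence of 1.5uM PK11195. Reporter activation was read by ONE-Glo luminescence.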

[13] = qHTS for Hypoxia signaling pathway (HIF-1) agonists against the NCATS CANVASS Library (AID 1347375)
Outline: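 HRE-bla ME-180 cells (beta-lactamase reporter under hypoxia responsive element) in 0.5% dialyzed FBS medium, 5 h at 37C, then compound 17 h, 11-point qHTS series. CCF4-AM FRET substrate 2 h RT; 460/530 nm emission read.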

[14] = 10-beta competent E. coli microbial cell viability qHTS against the NCATS CANVASS Library (AID 1347376); also: series mostly up to about 46 µM
Outline: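 10-beta competent E. coli (0.9 OD culture diluted to 0.2 OD) exposed to compounds in an 11-point qHTS series, incubated overnight at 37C, 5% CO2. Viability read as ATP by BacTiter-Glo luminescence after 20 min at room temperature.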

[15] = qHTS for Inflammasome Signaling Inhibitors: IL-1-beta AlphaLISA screen against the NCATS CANVASS Library (AID 1347379);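 also: human THP-1 cells primed with LPS then triggered with ATP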
Outline: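 Human THP-1 cells were pretreated 1 hr at 37 °C with compounds (up to 57.5 uM final), then stimulated with LPS (250 ng/mL final) and ATP (1.25 mM final). Secreted IL-1B was read by AlphaLISA after 16 hr.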

[16] = Inflammasome Signaling qHTS Counterscreen: IL-1-beta AlphaLISA counterscreen against the NCATS CANVASS Library (AID 1347381);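 also: cell-free check with purified IL-1β in medium and no THP-1 cells; series mostly up to about 57 µM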
Outline: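 To flag interference with the AlphaLISA read-out, a known amount of purified IL-1-beta (4 pg) replaced cell supernatant. Detection used anti-IL-1-beta acceptor beads, biotinylated antibody and streptavidin donor beads at room temperature.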

[17] = Cytotoxicity qHTS for assessment of Hepg2 cells membrane integrity screened against the NCATS CANVASS Library (AID 1347387)
Outline: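 HepG2 cells (2000/well) attached overnight at 37C, then received compounds in an 11-point series at 0.59 nM - 46 uM final for 5 hr. LDH release was detected fluorometrically (ex 560/em 590 nm) with CytoTox-ONE reagent after 10 min at room temperature.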

[18] = qHTS for activators of dead-cell proteases activity screened against the NCATS CANVASS Library (AID 1347392);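 also: luminescence from protease leaking out of membrane-damaged cells cleaving impermeant substrate; rising signal means more cytotoxicity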
Outline: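 HepG2 cells (2000/well) attached 18 h at 37C, then exposed 5 h to compounds (11-point qHTS). Dead-cell protease activity read as luminescence from cell-impermeant AAF-aminoluciferin substrate after 15 min at room temperature.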

[19] = Viability qHTS for inhibitors of the SERCaMP assay screened against the NCATS CANVASS Library (AID 1347400); also: nearly all actives have a fitted effect of over 70% in size; also: potency is read from the fitted curve at half-maximal effect
Outline: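 SH-SY5Y-GLuc SERCaMP MJH297-derived cells (1000 cells/well) were pre-incubated 4 h at 37C, then exposed to compounds for 48 h. Viability was read as CellTiter-Glo luminescence; bortezomib served as positive control.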

[20] = qHTS for ATAD5 Antagonist screened against the NCATS CANVASS Library (AID 1347370); also: nearly all actives have a fitted effect of over 65% in size; also: potency is read from the fitted curve at half-maximal effect
Outline: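 HEK293T cells with a stably integrated ATAD5-controlled luciferase reporter were exposed to compounds (11-pt) alongside 10 uM 5-fluorouridine as ATAD5 stabilizer for 16hr at 37C. Viability was read by CellTiter-Fluor fluorescence, then ATAD5 by luminescence.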

Compound	Potency [1]	Potency [2]	Potency [3]	Potency [4]	outcome [5]	Potency [6]	Potency [7]	Potency [8]	Potency [9]	Potency [10]	Potency [11]	Potency [12]	outcome [13]	outcome [14]	Potency [15]	outcome [16]	outcome [17]	Potency [18]	Potency [19]	Potency [20]
CC1=C2CC[C@]3(C)[C@H](CC=C4[C@@H]5CC(C)(C)CC[C@@H]5C(=O)[C@H](O)[C@]43C)[C@@]2(C)C=C(O)C1=O	inactive	inactive	inactive	inactive	inactive	inactive	inactive	inactive	inactive	inactive	inactive	inactive	inactive	inactive	inactive	inactive	inactive	inactive	inactive	
CCCc1c2c([nH]c(=O)c1C)C(=O)c1[nH]c(=O)c(C)c(CCC)c1C2=O	inactive	inactive	inactive	inactive	inactive		inactive	inactive	inactive	inactive		inactive	inactive	inactive	inactive	inactive	inactive	inactive	inactive	inactive
CN1C(=O)C(=O)N2C(=C[C@]3(c4c[nH]c5ccccc45)c4ccccc4N[C@H]23)C1=O	inactive	inactive	inactive	inactive	inactive	inactive	inactive	inactive	inactive	inactive	inactive	inactive	inactive	inactive	inactive	inactive	inactive	inactive	inactive	inactive
C/C(=C\[C@@H](C)CC/C=C/CC/C=C/C(=O)O)[C@@H](O)[C@H](C)C(=O)CCCC1CC(=O)NC(=O)C1	inactive	inactive	inactive	inactive	inactive	inactive	inactive	inactive	inactive	inactive	inactive	inactive	inactive	inactive	inactive	inactive	inactive	inactive	inactive	inactive
O=C1OC(CCO)c2cccc(O)c21 (stereo unspecified)	inactive	inactive	inactive	inactive	inactive	inactive	inactive	inactive	inactive	inactive	inactive	inactive	inactive	inactive	inactive	inactive	inactive	inactive	inactive	inactive
CN1CC[C@@]23c4ccccc4N[C@@H]1[C@@]21CCN(C)[C@@H]3Nc2ccccc21	inactive	inactive	inactive	inactive	inactive	inactive	inactive	inactive	inactive	inactive	inactive	inactive		inactive		inactive	inactive	inactive	inactive	inactive
C/C(=C\[C@H](C)C(=O)/C=C/CC1CC(=O)NC(=O)C1)[C@@H]1OC(=O)/C=C/CC/C=C/C[C@@H](O)[C@@H]1C	inactive	inactive	inactive	inactive	inactive	inactive	inactive	11.8 µM (active)		3.72 µM (active)	18.6 µM (active)	inactive	inactive	inactive	6.11 µM (active)	inactive	inactive	inactive	17 µM (active)	3.31 µM (active)
C[C@@H]1CC[C@]2(C(=O)O)CC[C@]3(C)C(=C2[C@H]1C)CC[C@@H]1[C@@]2(C)CC[C@H](O)C(C)(C)[C@@H]2CC[C@]13C	inactive	inactive	inactive	inactive	inactive	inactive	inactive	inactive	inactive	inactive	inactive	inactive	inactive	inactive		inactive	inactive	inactive		inactive
COC(=O)c1cc2cc3c(c(O)c2c(=O)o1)OC1(CC3)CC2=C(O1)C(=O)c1c(O)c(OC)cc(OC)c1C2=O (stereo unspecified)	inactive	inactive	inactive	inactive	inactive		inactive		inactive	inactive	inactive	inactive	inactive	inactive		inactive	inactive	inactive		inactive
C[C@@]12C[C@@H](C[C@@H]3C(=O)O[C@@H](c4ccoc4)[C@H](OC(=O)c4ccccc4)[C@@H]31)OC2=O	inactive	inactive	inactive	inactive	inactive	inactive	inactive	inactive	inactive	inactive	inactive	inactive	inactive	inactive	inactive	inactive	inactive	inactive	inactive	inactive
Cc1cc(C)c(O)c(C(=O)CC2CC(=O)NC(=O)C2)c1	inactive	inactive	inactive	inactive	inactive	inactive	inactive	13.2 µM (active)	inactive		14.8 µM (active)	inactive	inactive	inactive	inactive	inactive	inactive	inactive		4.67 µM (active)
